Measurements from PubChem BioAssay AID504521 (NMMLSC, 2011).
This is one part of the list.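 How the source made its calls: active means compounds whose bead fluorescence drops by more than 37 kMESF across the dose range, marking them as dye quenchers; inactive means the rest.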

Assay: aptamer fluorescence quenchers, flow cytometry – biochemical, cherry pick 1, bead-based flow cytometry, artefact control for GRK2 RNA aptamer inhibitor project, dose response (AID 504521)
Details: Fluorescent RNA aptamer beads, quenching, hits give high values

Fluorescence change (kMESF span), inactive:
COc1ccc(N2CCN(C(CNS(=O)(=O)c3ccc(C)cc3)c3ccccc3)CC2)cc1 (stereo not given) 7.4 kMESF
C=C(C)C(=O)Nc1cccc(C2=NOC3(C2)C[C@H](C(N)=O)N(C(=O)C(c2ccccc2)c2ccccc2)C3)c1 (stereo not given in full) -3.5 kMESF
CCN1/C(=C/c2ccc3ccc(C)cc3[n+]2CC)Sc2ccccc21 -1.6 kMESF
CCN1/C(=C\c2ccc3ccccc3[n+]2CC)Sc2cc(C)ccc21 8.1 kMESF
O=C(CCS(=O)(=O)c1ccc(Br)cc1)NCCc1ccc(Cl)cc1 10.9 kMESF
